# Hits are enriched below; roughly 10% of the tested compounds scored in any of these assays.
# VDR inhibitor – inhibitors of human vitamin D receptor. P11473. VDR-SRC2-3 peptide fluorescence polarization, 2 h. Potency, µM, actives largely listed as inhibitors. 400,000 tested, 0.93% active
# Target sequence (P11473 whole entry, looked up): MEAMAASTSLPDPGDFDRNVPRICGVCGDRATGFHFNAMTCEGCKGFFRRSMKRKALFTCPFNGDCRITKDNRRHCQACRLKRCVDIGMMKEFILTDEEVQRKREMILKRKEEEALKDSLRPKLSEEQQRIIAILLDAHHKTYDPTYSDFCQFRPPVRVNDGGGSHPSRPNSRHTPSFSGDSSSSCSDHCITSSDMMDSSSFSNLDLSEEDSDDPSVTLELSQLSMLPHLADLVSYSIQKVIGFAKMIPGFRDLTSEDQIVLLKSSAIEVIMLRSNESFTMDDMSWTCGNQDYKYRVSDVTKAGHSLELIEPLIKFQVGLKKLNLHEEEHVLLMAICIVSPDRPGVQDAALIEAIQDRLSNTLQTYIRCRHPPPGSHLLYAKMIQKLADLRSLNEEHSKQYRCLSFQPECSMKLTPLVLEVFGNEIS
#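 Compounds are added to VDR with labelled SRC2-3 coactivator peptide and held 2 h at room temperature. Inhibition of the VDR–peptide interaction is then read as a change in fluorescence polarization.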
# CCT chaperon mod – modulators of cytosolic chaperonin (CCT/TRiC) activity; purified chaperonin ATPase assay, HTRF ADP detection, 30 min; activity change, % (concentration not given with the values), hits read low; 360,000 tested, 0.3% active; AID 651819; in the data active = activity change below about -30%
#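 First, chaperonin was dispensed at 40 nM or 20 nM final depending on batch activity. Next, compounds were pinned at 76 uM and ATP added at 10 uM. After 30 min at 37 °C, ADP detection reagents ran 30 min at ambient temperature.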
# Sfp PPTase inh – Sfp phosphopantetheinyl transferase inhibition | AID 1490 | Potency, µM, most hits filed as inhibitors | Q9F4F7 | 310,000 tested, 3.5% active | Biochemical Sfp PPTase activity, qHTS;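 note: the enzyme is Sfp with the accession as filed and its product quenches rhodamine fluorescence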
#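 Reaction rates are the 30-min fluorescence difference (ex 525, em 598 nm) in wells containing 15 nM Sfp, 5 uM rhodamine-CoA and 12.5 uM BHQ-2-YbbR at pH 7.6 with 10 mM MgCl2.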
# G9a inh – G9a (human) methyltransferase inhibition; Q96KQ7; G9a H3K9 monomethylation, AlphaScreen, 2 h; Potency, µM (titrated, usually from 102 µM), usual class: inhibitors; 350,000 tested, 8.8% active; note: nearly all actives have a fitted effect of over 75% in size
# Target sequence (Q96KQ7 913-1193 limits assumed): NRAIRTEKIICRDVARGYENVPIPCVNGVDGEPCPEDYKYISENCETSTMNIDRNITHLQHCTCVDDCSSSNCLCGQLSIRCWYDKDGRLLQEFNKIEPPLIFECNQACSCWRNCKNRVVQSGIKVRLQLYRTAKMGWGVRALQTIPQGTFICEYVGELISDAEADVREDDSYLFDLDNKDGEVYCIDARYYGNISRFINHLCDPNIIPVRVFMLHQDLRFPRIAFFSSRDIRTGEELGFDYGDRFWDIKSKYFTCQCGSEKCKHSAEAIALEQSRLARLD
#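 G9a (20 nM) preincubated 15 min RT with compounds, then 500 nM biotinylated H3K9 peptide and 20 uM SAM added; 2 h RT reaction. Monomethyl-H3K9 product detected by AlphaScreen with anti-H3K9me1 antibody, streptavidin donor and anti-rabbit IgG acceptor beads.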
# MmCpn inh – blocks the Methanococcus maripaludis chaperonin Mm-Cpn | purified Mm-Cpn ATPase, ADP Transcreener TR-FRET | 330,000 tested, 0.031% active | Potency, µM (series often up to 76.9 µM), actives largely listed as inhibitors; note: nearly all actives have a fitted effect of over 80% in size
#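 Eu-cryptate anti-ADP/ADP-d2 competition gives a ratio inversely related to ADP. Enzyme at 25 nM was pre-exposed to compound for 10 min, then given 10 uM ATP for 30 min, 37°C throughout.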
# PLK1 PBD inh – PLK1 (human) polo-box domain binding inhibition; P53350; Plk1 PBD binding of FITC phosphopeptide, fluorescence polarization; Potency, µM, hits mostly inhibitors; 360,000 tested, 2.8% active; AID 720504; note: series mostly up to about 57 µM; nearly all actives have a fitted effect of over 65% in size
# USP1-UAF1 confirm – validation of human USP1/UAF1 inhibitors; Potency, µM (series often up to 56.8 µM), usual class: inhibitors; Ub-Rhodamine cleavage, fluorescence kinetic read; shares compounds with VDR inhibitor; AID 540327; 50 tested, 50% active
# VDR inh confirm – inhibits human vitamin D receptor, primary hit validation | shares compounds with VDR inhibitor | VDR-coactivator inhibition assay, qHTS confirmation | Potency, µM, hits mostly inhibitors | 840 tested, 89% active | AID 602199
# VDR FP fluor – blocks human VDR-coactivator binding in fluorescein assay. shares compounds with VDR inhibitor. VDR-coactivator binding, fluorescein fluorescence polarization. Potency, µM (doses to about 57.1 µM), most hits filed as inhibitors. 840 tested, 48% active
# VDR bla – confirmation of human vitamin D receptor inhibitors in reporter cells. Potency, µM (series often up to 46.1 µM), actives largely listed as inhibitors. 840 tested, 23% active. VDR beta-lactamase reporter cells, FRET ratio; cells co-treated with VDR agonist LG190178. shares compounds with VDR inhibitor
# VDR cytotox – counter-screen for vitamin D receptor inhibitors: cytotoxicity | shares compounds with VDR inhibitor | cytotoxicity counter-screen, cell viability, qHTS | Potency, µM (doses to about 48.3 µM), most hits filed as cytotoxic | 840 tested, 18% active | AID 602204; note: nearly all actives have a fitted effect of over 75% in size
# TbPYK inh – Trypanosoma brucei pyruvate kinase inhibition, cherry-pick confirmation | 890 tested, 67% active | Potency, µM (titrated, usually from 76.9 µM), actives largely listed as inhibitors | shares compounds with PLK1 PBD inh | recombinant TbPYK, Kinase-Glo ATP luminescence; note: nearly all actives have a fitted effect of over 70% in size
# TbPYK ADP-Glo – TbPYK inhibition, orthogonal confirmation | recombinant TbPYK, ADP-Glo luminescence, 60 min | shares compounds with PLK1 PBD inh | Potency, µM (top dose mostly 76.9 µM), actives largely listed as inhibitors | 890 tested, 62% active; note: nearly all actives have a fitted effect of over 75% in size
# Numbers stand for hits; 0 = inactive; ? = inconclusive; - = not tested or not shown; [ ] = dose if it differs, or a comment. Unless noted, calls come from the whole dose curve; as a rule, active = well fitted curve in the direction sought with a large enough effect; inconclusive = small, poorly fitted or top-dose-only effect, or another doubt; inactive = no such curve, though single readings can be large; an effect the other way counts as inactive or inconclusive.
SMILES,VDR inhibitor,CCT chaperon mod,Sfp PPTase inh,G9a inh,MmCpn inh,PLK1 PBD inh,VDR inh confirm,VDR FP fluor,VDR bla,VDR cytotox,others
O=C(O)CCCOc1ccc(Cl)cc1Cl,0,0,0,-,-,0,-,-,-,-,
O=C1C(=O)c2ccccc2-c2ccccc21,10µM,0,0,?,0,0,6,3.2µM,3.7µM,1.8µM,
CCOC(=O)c1c(NS(=O)(=O)c2ccccc2)n(CCCOC)c2nc3ccccc3nc12,?,0,0,0,0,0,2.5,2.2µM,0,0,
Cc1ccc(OCC(=O)Nc2ccc(Cl)cc2C(=O)c2ccccc2)cc1C,0,-,-,0,-,-,-,-,-,-,
CCCCn1c(O)c(C(=O)/C=C/c2ccc3c(c2)OCO3)c(=O)[nH]c1=O,?,0,0,-,0,0,11,?,?,0,
Cc1cccc(CN2C(=O)CN=C(c3ccccc3)c3cc(Cl)ccc32)c1,0,-,-,0,-,-,-,-,-,-,
CN1C(=O)NC(=O)/C(=C\C=C\c2ccccc2[N+](=O)[O-])C1=O,11µM,0,18µM,7.9µM,0,1.2µM,4.2,?,?,0,TbPYK inh=16µM;TbPYK ADP-Glo=32µM
O=C1NC(=O)N(Cc2ccc(F)cc2)C(=O)/C1=C/c1cccs1,50µM,0,45µM,4µM,0,0.75µM,12,?,0,0,
COCCCn1c(N)c(C(=O)OCCOC)c2nc3ccccc3nc21,0,0,0,0[12.7 µM],0,0,-,-,-,-,
CCOc1ccc(-c2nc3cc(NC(=O)COc4cccc(C)c4)ccc3o2)cc1,0,-,-,?,-,-,-,-,-,-,
O=C1NC(=O)C(=Cc2cc(Cl)ccc2OCc2ccc(C(=O)O)cc2)C(=O)N1,50µM,0,50µM,32µM,0,7.5µM,?,?,0,0,TbPYK inh=25µM;TbPYK ADP-Glo=32µM
CCCC1=Nc2cc(C(=O)NCCCN(CC)CC)ccc2Sc2ccccc21,0,-,-,0,-,-,-,-,-,-,
O=c1oc(Cl)c(Cl)c2ccccc12,25µM,0,35µM,6.7µM,0,0.34µM,5,?,?,17µM,USP1-UAF1 confirm=7.4µM
O=c1cc(O)c2ccccc2[nH]1,0,0,0,?,0,0,-,-,-,-,
O=C(/C=C/c1ccc2c(c1)OCO2)c1c(O)n(CCC2=CCCCC2)c(=O)[nH]c1=O,?,0,0,11µM,0,?,5.6,?,21µM,0,
O=c1c2ccccc2nc(/C=C\c2ccccc2[N+](=O)[O-])n1-c1ccccc1O,0,0,0,?,0,0,-,-,-,-,
COc1cc2[nH]c(=S)n(-c3ccccc3)c(=O)c2cc1OC,0,0,0,0,0,0,-,-,-,-,
CC(C)C(Br)C(=O)NC(N)=O (configuration not stated),0,-,0,0,-,-,-,-,-,-,
CN1C(=O)C(=Cc2ccccc2Oc2ccc(Cl)cc2)C(=O)N(C)C1=O,28µM,0,?,0,0,4.7µM,17,18µM,0,0,
O=C1NC(=S)NC(=O)C1=Cc1ccc(OCC(=O)N2CCCC2)cc1,45µM,0,20µM,14µM,0,15µM,13,14µM,0,0,
Cc1ccccc1N1C(=O)NC(=O)/C(=C\c2cnn(-c3ccccc3)c2)C1=O,50µM,0,25µM,?,0,4.7µM,11,?,0,0,
COc1ccc(-n2c(=S)[nH]c3c(sc(=S)n3-c3ccccc3)c2=O)c(OC)c1,35µM,0,14µM,2.5µM,0,2.4µM,3.4,?,0,0,
COc1cccc(C2CC3C(=O)C=CC2N3Cc2ccccc2)c1 (configuration not stated),?,0,0,0,0,0,18,?,21µM,0,
Cn1c(O)c(N=Nc2ccc(S(=O)(=O)N3CCOCC3)cc2)c(=O)n(C)c1=O,0,0,0,?,0,0,-,-,-,-,
O=C1NC(=O)C(=Cc2ccc(-c3ccc(S(=O)(=O)N4CCOCC4)cc3)o2)C(=O)N1,22µM,0,8.9µM,7.1µM,0,2.7µM,19,?,0,0,
SMILES,VDR inhibitor,CCT chaperon mod,Sfp PPTase inh,G9a inh,MmCpn inh,PLK1 PBD inh,VDR inh confirm,VDR FP fluor,VDR bla,VDR cytotox,others
CCCCn1c(O)c(C(CC)=NCc2ccc3c(c2)OCO3)c(=O)[nH]c1=O,0,0,0,0[12.7 µM],0,0,-,-,-,-,
O=c1c2ccccc2nc(/C=C\c2ccc(F)cc2)n1-c1ccccc1F,0,-,-,0,-,-,-,-,-,-,
C=CCN1C(=O)/C(=C/c2ccc(Br)s2)C(=O)NC1=S,20µM,0,40µM,3.2µM,0,1.3µM,4.2,0,?,0,
O=C1CC(c2ccccc2Br)c2c(c3ccccc3oc2=O)O1 (configuration not stated),0,-,-,0,-,-,-,-,-,-,
O=C(Nc1ccccc1)N1CCC2(CC1)CCN(C(=O)Oc1ccccc1)CC2,0,-,0,0[12.7 µM],-,-,-,-,-,-,
CN1CCC(O)(c2cccs2)C(C(=O)c2cccs2)C1 (configuration not stated),?,0,0,25µM,0,27µM,20,25µM,?,?,
Cc1nn(Cc2ccccc2)c(C)c1C=C1C(=O)NC(=S)NC1=O,25µM,0,0,8.9µM,0,15µM,9.5,?,?,0,TbPYK inh=6.3µM;TbPYK ADP-Glo=?
O=C(Nc1nc2c(s1)CCCC2)C1CCCN1C(=O)c1cccs1 (configuration not stated),0,0,0,?,0,0,-,-,-,-,
CCN(C(=O)CSc1ncccc1C(=O)Oc1cccc([N+](=O)[O-])c1)c1cccc(C)c1,0,0,0,?,0,0,-,-,-,-,
O=[N+]([O-])/C=C/c1cn(Cc2ccc(Cl)cc2)c2ccccc12,25µM,0,0,0,0,0,11,?,?,?,
Cc1cccc(C2CC(=O)Oc3c2c(=O)oc2ccccc32)c1 (configuration not stated),0,-,-,0,-,-,-,-,-,-,
CN1C(=O)C(=Cc2ccc(OCCN(C)c3ccccn3)cc2)C(=O)N(C)C1=O,0,0,0,?,0,?,-,-,-,-,
